Measurements reported in PubChem BioAssay (EPA / NIEHS).
Records with an inconclusive call do not appear. Activity calls are given as the source filed them. How the source made its calls: active means hit-call score of the fitted dose curve at least 0.9, where 1 is the maximum; inconclusive means response in the unintended direction; inactive means score below 0.9.

target: Cellular tumor antigen p53 (Homo sapiens) (UniProt P04637); experiment: TOX21_p53_BLA_p3_ratio: Tox21 HCT-116 p53 Agonism Beta-lactamase Assay, Ratio, Phase 3 (AID 2283596)
In short: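 HCT116 p53-bla cells (4000/well) given compound in DMSO (217-fold dilution) after 5 h, incubated 16 h at 37C. CCF4-AM substrate 2 h at room temperature; 460/530 nm emission ratio, gain fitted against DMSO.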

Sequence of Cellular tumor antigen p53 (Homo sapiens) (P04637 whole entry, looked up): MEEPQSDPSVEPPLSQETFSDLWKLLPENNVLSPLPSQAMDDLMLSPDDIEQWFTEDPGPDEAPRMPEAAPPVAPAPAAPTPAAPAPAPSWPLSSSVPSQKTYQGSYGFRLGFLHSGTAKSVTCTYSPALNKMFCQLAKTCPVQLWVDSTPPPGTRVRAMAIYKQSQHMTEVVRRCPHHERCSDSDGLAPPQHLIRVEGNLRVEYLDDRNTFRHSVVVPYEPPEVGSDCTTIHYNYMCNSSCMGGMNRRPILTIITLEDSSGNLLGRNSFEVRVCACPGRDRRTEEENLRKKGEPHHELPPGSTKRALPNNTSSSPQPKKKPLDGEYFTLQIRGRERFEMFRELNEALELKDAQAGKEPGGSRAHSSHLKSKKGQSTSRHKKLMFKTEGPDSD

With `CN(C)CCN(Cc1ccc(Cl)cc1)c1ccccn1` as the compound, how does the outcome read?
The outcome was “inactive”.

With `C=CCc1ccccc1OCC(O)CNC(C)C` (stereo not drawn) as the compound, how does the outcome read?
Its outcome is “inactive”.

How did the outcome turn out when `CC1(C)S[C@@H]2[C@H](NC(=O)C(C(=O)Oc3ccc4c(c3)CCC4)c3ccccc3)C(=O)N2[C@H]1C(=O)O` (stereo partly drawn) was run?
The outcome was “inactive”.

`CCCCCCCC/C=C\CCCCCCCC(N)=O` was tested. Which outcome did it give?
Its outcome is “inactive”.

For `CNCC(=O)N[C@@H](CCCN=C(N)N)C(=O)N[C@H](C(=O)N[C@@H](Cc1ccc(O)cc1)C(=O)N[C@H](C(=O)N[C@@H](Cc1cnc[nH]1)C(=O)N1CCC[C@H]1C(=O)N[C@@H](C)C(=O)O)C(C)C)C(C)C`, which outcome is on record?
Its outcome is “inactive”.

How did the outcome turn out when `O=C(O)CCNC(=O)c1ccccc1` was run?
The outcome was “inactive”.

`CC1(C)S[C@@H]2[C@H](NC(=O)Cc3ccccc3)C(=O)N2[C@H]1C(=O)O` was tested. Which outcome did it give?
Its outcome is “inactive”.

For `Cc1ccccc1OCC(O)CNCCOc1ccc(C(N)=O)cc1` (stereo not drawn), which outcome is on record?
The outcome was “inactive”.

`C=CC(=O)OCC1CCCO1` (stereo not drawn) was tested. Which outcome did it give?
The outcome was “inactive”.

With `COC(=O)Nc1nc2ccc(C(=O)c3ccccc3)cc2[nH]1` as the compound, how does the outcome read?
The outcome was “inactive”.

`O=C1c2ccccc2C(=O)C1c1ccccc1` was tested. Which outcome did it give?
Its outcome is “inactive”.

Which outcome does the source give for `Nc1nc(N)nc(-c2cc(Cl)ccc2Cl)n1` here?
The outcome was “inactive”.

For `CCOC(=O)c1ccc(I)cc1`, which outcome is on record?
Its outcome is “inactive”.

With `NS(=O)(=O)c1cc2c(cc1Cl)NC(C(Cl)Cl)NS2(=O)=O` (stereo not drawn) as the compound, how does the outcome read?
Its outcome is “inactive”.

For `COc1ccc2c(c1OC)C(=O)O[C@@H]2[C@H]1c2c(cc3c(c2OC)OCO3)CCN1C`, which outcome is on record?
The outcome was “inactive”.

For `O=C(O)CC(=O)O`, which outcome is on record?
Its outcome is “inactive”.

`O=C(c1ccccc1)C1(O)CCCCC1` was tested. Which outcome did it give?
The outcome was “inactive”.

For `COC(=O)Nc1nc2ccc(C(=O)c3cccs3)cc2[nH]1`, which AC50 is on record?
Its AC50 is 0.0458 µM (active).

With `C[C@@H](N)C(=O)O` as the compound, how does the outcome read?
Its outcome is “inactive”.

`O=C(CCNNC(=O)c1ccncc1)NCc1ccccc1` was tested. Which outcome did it give?
The outcome was “inactive”.

With `NS(=O)(=O)c1cc2c(cc1Cl)NC(Cc1ccccc1)NS2(=O)=O` (stereo not drawn) as the compound, how does the outcome read?
The outcome was “inactive”.

How did the outcome turn out when `Cc1ccc(Cl)c(N)c1Cl` was run?
The outcome was “inactive”.

Which outcome does the source give for `CC(CN(C)C)CN1c2ccccc2CCc2ccccc21` (stereo not drawn) here?
The outcome was “inactive”.

`COC(=O)c1cccc(Cl)c1` was tested. Which outcome did it give?
The outcome was “inactive”.

Which outcome does the source give for `CN1CCN(c2c(F)cc3c(=O)c(C(=O)O)cn4c3c2SCC4)CC1` here?
The outcome was “inactive”.

For `COc1cc2nc(N3CCN(C(=O)c4ccco4)CC3)nc(N)c2cc1OC`, which outcome is on record?
Its outcome is “inactive”.

For `O=C(NCCCN1CCOCC1)c1ccc(Cl)cc1`, which outcome is on record?
The outcome was “inactive”.

How did the outcome turn out when `CC1=NN(c2ccc(C(=O)O)cc2)C(=O)C1` was run?
The outcome was “inactive”.

`CN1C[C@H]2c3ccccc3Oc3ccc(Cl)cc3[C@@H]2C1` was tested. Which AC50 did it give?
The AC50 was 43.8 µM (active).

For `NC(=O)CC[C@@H]1NC(=O)[C@H](Cc2ccccc2)NC(=O)[C@H](Cc2ccc(O)cc2)NC(=O)[C@@H](N)CSSC[C@@H](C(=O)N2CCC[C@H]2C(=O)N[C@@H](CCCN=C(N)N)C(=O)NCC(N)=O)NC(=O)[C@H](CC(N)=O)NC1=O`, which outcome is on record?
The outcome was “inactive”.

`O=Cc1ccc(F)c(Br)c1` was tested. Which outcome did it give?
The outcome was “inactive”.

Which outcome does the source give for `N=C(N)c1ccccc1` here?
The outcome was “inactive”.

Which outcome does the source give for `CC(CN(C)C)CN1c2ccccc2S(=O)(=O)c2ccccc21` (stereo not drawn) here?
The outcome was “inactive”.

For `CCOC(=O)C1=C(C)NC(C)=C(C(=O)OC)C1c1cccc(Cl)c1Cl` (stereo not drawn), which outcome is on record?
The outcome was “inactive”.

Which outcome does the source give for `[O]=[Bi][O][Bi]=[O]` here?
The outcome was “inactive”.

Which outcome does the source give for `OCC(O)COc1ccc(Cl)cc1` (stereo not drawn) here?
Its outcome is “inactive”.

How did the outcome turn out when `O=C(CO)[C@@H](O)[C@H](O)[C@@H](O)CO` was run?
Its outcome is “inactive”.

Which outcome does the source give for `CC(=O)CCC=C(C)CC/C=C(\C)CC/C=C(\C)CCC=C(C)C` here?
The outcome was “inactive”.

For `NC(=O)N1c2ccccc2CC(=O)c2ccccc21`, which outcome is on record?
Its outcome is “inactive”.

target: Cellular tumor antigen p53 (Homo sapiens) (UniProt P04637); experiment: TOX21_p53_BLA_p5_ratio: Tox21 HCT-116 p53 Agonism Beta-lactamase Assay, Ratio, Phase 5 (AID 2283599)
In short: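 HCT-116 cells carrying a p53-inducible beta-lactamase reporter were seeded at 4000 cells/well and dosed after 5 h with compound in DMSO (217-fold dilution). After 16 h at 37C, CCF4-AM substrate was added for 2 h, and the 460/530 nm emission ratio was scored as gain-of-signal versus DMSO.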

For `CN(C)CCN(Cc1ccc(Cl)cc1)c1ccccn1`, which outcome is on record?
The outcome was “inactive”.

Which outcome does the source give for `CC1(C)S[C@@H]2[C@H](NC(=O)C(C(=O)Oc3ccc4c(c3)CCC4)c3ccccc3)C(=O)N2[C@H]1C(=O)O` (stereo partly drawn) here?
The outcome was “inactive”.

How did the outcome turn out when `CCCCCCCC/C=C\CCCCCCCC(N)=O` was run?
The outcome was “inactive”.

`CNCC(=O)N[C@@H](CCCN=C(N)N)C(=O)N[C@H](C(=O)N[C@@H](Cc1ccc(O)cc1)C(=O)N[C@H](C(=O)N[C@@H](Cc1cnc[nH]1)C(=O)N1CCC[C@H]1C(=O)N[C@@H](C)C(=O)O)C(C)C)C(C)C` was tested. Which outcome did it give?
Its outcome is “inactive”.

Which outcome does the source give for `O=C(O)CCNC(=O)c1ccccc1` here?
The outcome was “inactive”.

Which outcome does the source give for `Cc1ccccc1OCC(O)CNCCOc1ccc(C(N)=O)cc1` (stereo not drawn) here?
The outcome was “inactive”.

Which outcome does the source give for `C=CC(=O)OCC1CCCO1` (stereo not drawn) here?
The outcome was “inactive”.

`COC(=O)Nc1nc2ccc(C(=O)c3ccccc3)cc2[nH]1` was tested. Which outcome did it give?
The outcome was “inactive”.

How did the outcome turn out when `O=C1c2ccccc2C(=O)C1c1ccccc1` was run?
The outcome was “inactive”.

For `CCOC(=O)c1ccc(I)cc1`, which outcome is on record?
The outcome was “inactive”.

For `NS(=O)(=O)c1cc2c(cc1Cl)NC(C(Cl)Cl)NS2(=O)=O` (stereo not drawn), which outcome is on record?
Its outcome is “inactive”.

For `COc1ccc2c(c1OC)C(=O)O[C@@H]2[C@H]1c2c(cc3c(c2OC)OCO3)CCN1C`, which outcome is on record?
Its outcome is “inactive”.

Which outcome does the source give for `O=C(c1ccccc1)C1(O)CCCCC1` here?
The outcome was “inactive”.

Which outcome does the source give for `O=C(CCNNC(=O)c1ccncc1)NCc1ccccc1` here?
Its outcome is “inactive”.

With `Cc1ccc(Cl)c(N)c1Cl` as the compound, how does the outcome read?
The outcome was “inactive”.

`CN1CCN(c2c(F)cc3c(=O)c(C(=O)O)cn4c3c2SCC4)CC1` was tested. Which outcome did it give?
Its outcome is “inactive”.

With `COc1cc2nc(N3CCN(C(=O)c4ccco4)CC3)nc(N)c2cc1OC` as the compound, how does the outcome read?
Its outcome is “inactive”.

With `CC1=NN(c2ccc(C(=O)O)cc2)C(=O)C1` as the compound, how does the outcome read?
The outcome was “inactive”.

How did the outcome turn out when `CN1C[C@H]2c3ccccc3Oc3ccc(Cl)cc3[C@@H]2C1` was run?
The outcome was “inactive”.

For `NC(=O)CC[C@@H]1NC(=O)[C@H](Cc2ccccc2)NC(=O)[C@H](Cc2ccc(O)cc2)NC(=O)[C@@H](N)CSSC[C@@H](C(=O)N2CCC[C@H]2C(=O)N[C@@H](CCCN=C(N)N)C(=O)NCC(N)=O)NC(=O)[C@H](CC(N)=O)NC1=O`, which outcome is on record?
The outcome was “inactive”.

Which outcome does the source give for `O=Cc1ccc(F)c(Br)c1` here?
The outcome was “inactive”.

With `CC(CN(C)C)CN1c2ccccc2S(=O)(=O)c2ccccc21` (stereo not drawn) as the compound, how does the outcome read?
The outcome was “inactive”.

`CCOC(=O)C1=C(C)NC(C)=C(C(=O)OC)C1c1cccc(Cl)c1Cl` (stereo not drawn) was tested. Which outcome did it give?
Its outcome is “inactive”.

Which outcome does the source give for `NC(=O)N1c2ccccc2CC(=O)c2ccccc21` here?
The outcome was “inactive”.
